Source: PMC10668032, “Altered binding affinity of SIX1-Q177R correlates with enhanced WNT5A and WNT pathway effector expression in Wilms tumor”
Over roughly 33,000 sequences, “e-score” has its median near -0.05; the highest 2% begin near 0.38. The sample as a whole holds a higher share of the highest values than the screen did.

target: T1, SIX1-Q177R homeodomain (human, UniProt Q15475 108-198, Q177R); assay: universal protein binding microarray; Universal all-10-mer PBM (8x60K, AMADID 030236), 300 nM GST-tagged protein, Alexa Fluor 488 anti-GST; buffer, salt, pH and temperature not stated (as in Berger); high values mean tight binding; conditions: protein: ivt; tags: N-terminal GST; dsDNA, one strand shown
T1 sequence: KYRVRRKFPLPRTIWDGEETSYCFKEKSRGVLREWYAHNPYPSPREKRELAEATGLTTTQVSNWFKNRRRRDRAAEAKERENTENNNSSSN
Method in brief: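 After in vitro transcription/translation, GST-tagged homeodomains were quantified against a recombinant GST standard curve by anti-GST western blot. They were then placed in duplicate at 300 nM final concentration on universal 'all 10-mer' protein binding microarrays of 8×60K format.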

Row | Sequence | binding signal [E-score]
1 | CACCTGTC | 0.224 ± 0.0498
2 | GGCGACAC | 0.44 ± 0.0183
3 | AACACGAC | 0.373 ± 0.0147
4 | GTCGACAC | 0.4143 ± 0.00159
5 | GTGTAGTA | 0.464 ± 0.0137
6 | GGACCCCC | 0.26 ± 0.0595
7 | GAAGGACA | 0.176 ± 0.0303
8 | CCGACCCG | 0.176 ± 0.00738
9 | ACTCCGGA | 0.204 ± 0.0189
10 | GTGTGCGA | 0.173 ± 0.0312
11 | CACAGACA | 0.155 ± 0.0227
12 | CAAAGGGG | 0.188 ± 0.0422
13 | ACCCCGCA | 0.259 ± 0.0114
14 | ACGGGGTC | 0.214 ± 0.0134
15 | CCCACCCG | 0.194 ± 0.0228
16 | TAACACGA | 0.399 ± 0.00944
17 | CTCCCTAA | 0.165 ± 0.0334
18 | CATTGGGG | 0.162 ± 0.00379
19 | CACGTTAC | 0.179 ± 0.0457
20 | ACACACGC | 0.267 ± 0.0306
21 | CACGACGG | 0.182 ± 0.0214
22 | CGGGTCAC | 0.246 ± 0.0313
23 | CACTCGCA | 0.264 ± 0.0114
24 | AACGGGTG | 0.314 ± 0.00327
25 | GCTGTGGA | 0.17 ± 0.0188

Row | Sequence | binding signal [E-score]
26 | ACCTGGGG | 0.21 ± 0.0103
27 | ACCCGCGG | 0.171 ± 0.0326
28 | ACACTTCC | 0.349 ± 0.026
29 | CACTTATG | 0.161 ± 0.0539
30 | ACCAACAC | 0.41011 ± 0.000354
31 | AAACCACA | 0.2156 ± 0.00176
32 | CCACCTTC | 0.19 ± 0.00382
33 | AGACACTA | 0.343 ± 0.00686
34 | ATCTTACA | 0.262 ± 0.0268
35 | CACGACAC | 0.448 ± 0.0167
36 | GTGTCTAA | 0.394 ± 0.0134
37 | GGGTTTTA | 0.163 ± 0.0227
38 | GGGGTGAA | 0.154 ± 0.0542
39 | CAAGTGTC | 0.379 ± 0.0101
40 | CCCCTCGC | 0.169 ± 0.0263
41 | GGAGTAGA | 0.2198 ± 0.000615
42 | AACGGTGC | 0.184 ± 0.0227
43 | AGTTGCAC | 0.208 ± 0.0144
44 | GGTTAACA | 0.224 ± 0.0235
45 | CGAAGTAC | 0.174 ± 0.00912
46 | AAATACAC | 0.403 ± 0.0413
47 | CACCGTGA | 0.277
48 | ATGTCGGG | 0.199 ± 0.029
49 | CCGTGTTC | 0.384 ± 0.0141
50 | TCTCAACA | 0.219 ± 0.0267

Row | Sequence | binding signal [E-score]
51 | ATGGTGTA | 0.4792 ± 0.00274
52 | CACGAGAC | 0.154 ± 0.0312
53 | TCGGATAA | 0.194 ± 0.0204
54 | CACACCGC | 0.412 ± 0.0184
55 | ACCCCTAC | 0.294 ± 0.0164
56 | AACCGGTG | 0.299 ± 0.0429
57 | CACCTAAG | 0.263 ± 0.00735
58 | GGGTCGGA | 0.227 ± 0.0525
59 | CGGACGAC | 0.152 ± 0.037
60 | CACAGGTG | 0.307 ± 0.0159
61 | CACTGAGA | 0.202 ± 0.0113
62 | CACGGATC | 0.279 ± 0.0122
63 | CTCGACCC | 0.182 ± 0.0618
64 | ACACCGCG | 0.4808 ± 0.00187
65 | GGGTACTA | 0.224 ± 0.00292
66 | AGGGTCGG | 0.172 ± 0.00622
67 | GCGATCCC | 0.182 ± 0.0137
68 | GTACACAA | 0.308 ± 0.0492
69 | GGTGTATA | 0.458 ± 0.0157
70 | CGCACCAG | 0.17 ± 0.0676
71 | GGGTAGTA | 0.161 ± 0.0206
72 | GGTGTGAC | 0.435 ± 0.0199
73 | ACCCATCG | 0.179 ± 0.0324
74 | ACACGGGG | 0.4516 ± 0.00397
75 | CACGTGTC | 0.398 ± 0.00923

Row | Sequence | binding signal [E-score]
76 | AGGGATCC | 0.212 ± 0.0252
77 | GGGGTTCA | 0.256 ± 0.0435
78 | ATATGGTG | 0.245 ± 0.0104
79 | CGGGTGCA | 0.238 ± 0.0106
80 | GGAGTAAC | 0.157 ± 0.0575
81 | GAGTGTGA | 0.29 ± 0.0218
82 | AAAGAGTG | 0.186 ± 0.0198
83 | GCACACTA | 0.2
84 | CACTCCGC | 0.256 ± 0.00576
85 | AGCACCGA | 0.197 ± 0.00674
86 | GGTTTAAC | 0.1932 ± 0.000396
87 | AAACCCCT | 0.178 ± 0.0353
88 | CCCCTACC | 0.237 ± 0.0383
89 | CAAGGGTA | 0.19 ± 0.0194
90 | ACGTGTCG | 0.383 ± 0.00518
91 | CACCCATA | 0.301 ± 0.0276
92 | AAGGTGCA | 0.222 ± 0.0217
93 | GTCCTACA | 0.243 ± 0.0623
94 | CGTGTGTA | 0.296 ± 0.0261
95 | CCTCTCGA | 0.17 ± 0.0627
96 | ACACCTAG | 0.4448 ± 0.00199
97 | GATTACAC | 0.451 ± 0.00984
98 | CCCTTAAC | 0.152 ± 0.0479
99 | CACTAGCG | 0.188 ± 0.0248
100 | CACGACAG | 0.1738 ± 0.000629

Row | Sequence | binding signal [E-score]
101 | GAGTACCC | 0.173 ± 0.00951
102 | CGAAACCC | 0.16 ± 0.0514
103 | AAACCCTA | 0.157 ± 0.0426
104 | AACCCCAT | 0.169 ± 0.00626
105 | CACCTTGG | 0.344 ± 0.0104
106 | ACACCGTG | 0.472 ± 0.00577
107 | AGCACCAA | 0.196 ± 0.00899
108 | ACCCGATA | 0.237 ± 0.00872
109 | ACACGGCC | 0.3824 ± 0.0024
110 | CCACTACA | 0.298 ± 0.0151
111 | ACACAAAT | 0.167 ± 0.0837
112 | CCCCCCCC | 0.188 ± 0.0377
113 | ACTCACAC | 0.3 ± 0.0164
114 | GGATACCC | 0.403 ± 0.00919
115 | CACTCGAG | 0.172 ± 0.0369
116 | AGGTGTTG | 0.448 ± 0.00602
117 | GTGTGCTA | 0.321 ± 0.0179
118 | CCCCTACG | 0.181 ± 0.00578
119 | GAGTCAGA | 0.21 ± 0.0213
120 | CAGCCGAC | 0.196 ± 0.0242
121 | ATACCCAC | 0.196 ± 0.0233
122 | CTGATACA | 0.24 ± 0.00405
123 | CCAGGATA | 0.2169 ± 0.00146
124 | GCGTGCTA | 0.151 ± 0.031
125 | AACTAACA | 0.2417 ± 0.000339

Row | Sequence | binding signal [E-score]
126 | ACACGGAT | 0.392 ± 0.0346
127 | CGTTGGTA | 0.151 ± 0.00584
128 | GATAACAC | 0.4333 ± 0.00385
129 | GTGTGGAA | 0.193 ± 0.0214
130 | GCAAACAC | 0.351 ± 0.00619
131 | CCCAAACA | 0.208 ± 0.0371
132 | CCCTACCC | 0.185 ± 0.00683
133 | TGTCCACA | 0.205 ± 0.0326
134 | TAGTGAGA | 0.154 ± 0.0331
135 | GCACGACA | 0.2099 ± 0.000516
136 | CACACGGC | 0.161 ± 0.0205
137 | GACAACAC | 0.386 ± 0.0047
138 | CCCCGTGC | 0.244 ± 0.0265
139 | ATAGTACA | 0.312 ± 0.0122
140 | ACACAAGG | 0.155 ± 0.0571
141 | CACCAGGC | 0.336 ± 0.016
142 | TATCAACA | 0.288 ± 0.0159
143 | CCAACACA | 0.163 ± 0.0809
144 | ACCGAATG | 0.173 ± 0.0343
145 | CACCCCTA | 0.283 ± 0.00661
146 | GATTAACA | 0.162 ± 0.0238
147 | AACCCCCA | 0.209 ± 0.0281
148 | CACGGCTA | 0.182 ± 0.0377
149 | TAACGCCA | 0.16 ± 0.00152
150 | GGCTACAC | 0.4245 ± 0.0031

Row | Sequence | binding signal [E-score]
151 | ACACTGGG | 0.412 ± 0.0164
152 | TGATACCA | 0.325 ± 0.0116
153 | ACCAAGAG | 0.213 ± 0.0142
154 | ATGCACCA | 0.165 ± 0.000877
155 | TACTCCAA | 0.198 ± 0.0212
156 | AACACGCT | 0.379 ± 0.00919
157 | ACCGAACA | 0.196 ± 0.0386
158 | CCCGGGAG | 0.189 ± 0.00274
159 | CTGACCCC | 0.283 ± 0.0439
160 | CACCGCCG | 0.375 ± 0.0128
161 | GACCCCGC | 0.248 ± 0.0275
162 | AACAAGTG | 0.172 ± 0.00772
163 | CCCTACAC | 0.424 ± 0.00443
164 | GCACCCGA | 0.235 ± 0.00309
165 | GCGTGACA | 0.254 ± 0.0158
166 | CGTGTTTA | 0.346 ± 0.0127
167 | CTTGTACA | 0.154 ± 0.0493
168 | AAACTGGT | 0.203 ± 0.0496
169 | GATACGGA | 0.215 ± 0.00231
170 | GGGGTGTA | 0.4856 ± 0.000757
171 | ACCCCCTA | 0.337 ± 0.0127
172 | AAGGGAGT | 0.181 ± 0.0594
